# Measured values reported in PubChem BioAssay (NCATS).
# Unmarked numbers belong to inactive results. Records with an inconclusive call do not appear. The source made the active and inactive calls. Unless noted, the call rests on the fitted dose curve; in most records, active means well fitted curve in either direction with a large enough effect (not every such curve was filed as active); inconclusive means small, poorly fitted or top-dose-only effect, or another doubt; inactive means flat fitted curve, though single readings scatter.
# Tests used:
# [1] = target: Lysosomal acid glucosylceramidase (Homo sapiens) (UniProt P04062); assay: Glucocerebrosidase-p2 (AID 348; in the data active means potency below about 10 µM; further: potency means the concentration at half of the fitted maximal effect); settings: purified GBA, blue fluorogenic substrate, 40 min
# Lysosomal acid glucosylceramidase (Homo sapiens), sequence (P04062 whole entry, looked up): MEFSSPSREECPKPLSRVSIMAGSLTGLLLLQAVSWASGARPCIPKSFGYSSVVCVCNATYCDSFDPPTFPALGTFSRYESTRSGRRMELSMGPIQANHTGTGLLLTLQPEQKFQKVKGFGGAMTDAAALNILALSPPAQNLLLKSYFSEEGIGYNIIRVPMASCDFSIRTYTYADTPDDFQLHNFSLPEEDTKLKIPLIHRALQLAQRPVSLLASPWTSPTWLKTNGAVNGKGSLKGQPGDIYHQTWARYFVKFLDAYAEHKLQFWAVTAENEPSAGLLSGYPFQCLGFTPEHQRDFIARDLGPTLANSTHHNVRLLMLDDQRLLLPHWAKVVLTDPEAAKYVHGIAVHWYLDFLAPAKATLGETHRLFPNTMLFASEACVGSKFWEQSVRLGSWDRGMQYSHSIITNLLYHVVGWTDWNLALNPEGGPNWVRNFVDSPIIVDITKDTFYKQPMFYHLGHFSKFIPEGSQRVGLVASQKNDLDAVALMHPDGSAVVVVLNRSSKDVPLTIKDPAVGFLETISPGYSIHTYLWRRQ
# Method in brief: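 Normal human glucocerebrosidase (0.2 nM) with blue fluorogenic substrate (80 uM final) in citrate/phosphate pH 5.9 with 10mM sodium taurocholate, 0.01% tween-20; 40 min RT, NaOH/glycine stop; fluorescence Ex 365/Em 440; AC50 from a titration from 0.6 nM upwards.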
# [2] = AP1 Signaling Pathway (AID 357); settings: ME-180 AP-1-bla reporter, EGF-induced, beta-lactamase ratio, 5 h; at 7.69 µM (top of the series) unless noted;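 further: ME-180 reporter cells stimulated with EGF at its EC50 level; on the % scale 0 is the no-effect control and ±100 the full control effect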
# Method in brief: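 Beta-lactamase reporter under AP-1 response element, ME-180 background. Stimulus: EC50 EGF. Compound exposure 5 h, 37 °C. Detection: CCF4, 2.5 h RT, 460/530 nm. Values: AC50 from titration.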
# [3] = target: Cytochrome P450 1A2 (Homo sapiens) (UniProt P05177); assay: p450-cyp1a2 (AID 410; calls by dose curve; further: potency means the concentration at half of the fitted maximal effect;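 on activity change, negative = inhibition: -100% = full effect of reference inhibitor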); settings: recombinant CYP1A2, luciferin-ME demethylation, luminescence; series mostly up to 11.4 µM
# Cytochrome P450 1A2 (Homo sapiens), sequence (P05177 whole entry, looked up): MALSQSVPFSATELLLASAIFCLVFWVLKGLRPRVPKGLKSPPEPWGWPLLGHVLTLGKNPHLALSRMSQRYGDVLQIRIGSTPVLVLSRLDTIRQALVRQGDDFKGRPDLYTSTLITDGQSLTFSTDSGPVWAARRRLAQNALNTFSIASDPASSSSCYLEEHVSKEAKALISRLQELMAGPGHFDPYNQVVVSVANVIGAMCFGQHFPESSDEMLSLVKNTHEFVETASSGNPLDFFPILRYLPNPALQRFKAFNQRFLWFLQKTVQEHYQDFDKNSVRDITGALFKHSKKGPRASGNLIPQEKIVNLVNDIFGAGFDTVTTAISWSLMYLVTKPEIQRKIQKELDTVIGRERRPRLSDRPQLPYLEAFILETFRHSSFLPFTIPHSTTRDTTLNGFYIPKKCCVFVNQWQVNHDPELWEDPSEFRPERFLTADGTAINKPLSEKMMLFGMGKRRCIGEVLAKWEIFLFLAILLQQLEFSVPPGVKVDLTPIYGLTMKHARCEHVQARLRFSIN
# Method in brief: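 Luminescent demethylation readout: Luciferin-ME (100uM, equal to Km) turned over by 20nM CYP1A2 for 60 min at room temperature after NADPH regeneration addition, following 10 min compound preincubation. Normalization used 57 uM furafylline as full inhibition.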
# [4] = NFAT Signaling Pathway (AID 444); settings: Jurkat NFAT-bla M1, carbachol, beta-lactamase ratio, 5 h; at 7.69 µM (top of the series) unless noted;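 further: carbachol stimulus at about its EC50 of 1 µM final; on the % scale 0 is the no-effect control and ±100 the full control effect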
# Method in brief: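 Read-out: CCF4 FRET ratio (460 nm/530 nm) after 1 h RT dye loading, used for %activity and AC50 from titration series. Cells: Jurkat NFAT-β-lactamase/M1 line, treated with compound plus 1 uM carbachol for 5 h, 37 °C.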
# [5] = Stat Signaling Pathway (AID 446); settings: ME-180 (cervical carcinoma) SIE beta-lactamase reporter, IL-6 stimulated, 5 h; at 7.69 µM (top of the series) unless noted;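 further: ME-180 cervical cancer cells given 40 pM IL-6 alongside compound; SIE-controlled beta-lactamase reporter measured as 460/530 nm FRET emission ratio; on the % scale 0 is the no-effect control and ±100 the full control effect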
# Method in brief: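 Emission at 460 and 530 nm (excitation 405 nm) reports SIE-controlled beta-lactamase in ME-180 cells. Cells received compound with 40 pM IL-6 for 5 hrs at 37 C; data scaled between 300 pM IL-6 and 125 nM JAK-inhibitor controls.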
# [6] = target: Glucocorticoid receptor (Homo sapiens) (UniProt P04150); assay: GR-GFP Redistribution (AID 450;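 active means compounds whose dose series gives a full or clear partial fitted curve of increased nuclear translocation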; further: potency means the concentration at half of the fitted maximal effect); settings: U2OS GR-GFP nuclear translocation, laser cytometry, 2 h
# Glucocorticoid receptor (Homo sapiens), sequence (P04150 whole entry, looked up, the tested form may be a part): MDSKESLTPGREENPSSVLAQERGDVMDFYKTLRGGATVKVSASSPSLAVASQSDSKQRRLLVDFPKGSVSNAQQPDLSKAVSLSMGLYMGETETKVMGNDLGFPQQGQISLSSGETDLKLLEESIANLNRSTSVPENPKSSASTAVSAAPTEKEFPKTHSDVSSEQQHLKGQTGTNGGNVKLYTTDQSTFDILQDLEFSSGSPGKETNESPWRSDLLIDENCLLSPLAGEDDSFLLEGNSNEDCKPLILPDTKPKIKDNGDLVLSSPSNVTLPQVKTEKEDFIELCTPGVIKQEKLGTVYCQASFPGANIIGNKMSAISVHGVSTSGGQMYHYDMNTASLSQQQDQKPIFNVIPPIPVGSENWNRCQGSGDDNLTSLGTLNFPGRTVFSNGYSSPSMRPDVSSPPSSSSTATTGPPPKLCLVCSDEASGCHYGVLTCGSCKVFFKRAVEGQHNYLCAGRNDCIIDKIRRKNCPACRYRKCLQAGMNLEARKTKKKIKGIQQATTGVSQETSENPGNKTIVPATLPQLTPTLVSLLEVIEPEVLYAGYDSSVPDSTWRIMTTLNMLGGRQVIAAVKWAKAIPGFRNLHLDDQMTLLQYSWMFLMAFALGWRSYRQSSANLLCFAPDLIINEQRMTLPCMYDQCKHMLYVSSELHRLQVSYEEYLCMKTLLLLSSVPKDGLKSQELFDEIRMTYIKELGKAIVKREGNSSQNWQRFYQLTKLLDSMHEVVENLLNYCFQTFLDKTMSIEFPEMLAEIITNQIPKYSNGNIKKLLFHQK
# [7] = target: Glucocorticoid receptor (Homo sapiens) (UniProt P04150); assay: GR-EFC Redistribution (AID 451; calls by dose curve; further: potency means the concentration at half of the fitted maximal effect); settings: CHO-K1 GR-EFC translocation, beta-gal luminescence, 2 h
# Method in brief: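 Translocation of GR-ED fusion to nuclear EA restores b-gal, read by luminescence after 1 h room-temperature detection. Engineered CHO-K1 biosensor cells, 1,000/well, exposed 2 h at 37 C to titrations up to 46 uM final.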
# [8] = target: Mitogen-activated protein kinase 10 (Mus musculus) (UniProt Q61831); assay: JNK3 AlphaScreen Assay (AID 530); settings: JNK3 lysate, c-Jun phosphorylation; series mostly up to 11.4 µM;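 further: kinase came from lysate of stimulated human HepG2 cells; signal reports phosphorylation of biotinylated GST-cJun 1-79 at Ser73 with 10 µM ATP; on the % scale 0 is the no-effect control and ±100 the full control effect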
# Method in brief: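 qHTS titrations with 15 min compound pre-incubation before adding ATP (10 uM final). Read-out: AlphaScreen of Ser73-phosphorylated biotin-GST-cJun using HepG2 lysate JNK3 activated by IL-1β and TNFα.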
# [9] = target: 3',5'-cyclic-AMP phosphodiesterase 4B (Homo sapiens) (UniProt Q07343); assay: qHTS Assay for Inhibitors of PDE-IV (AID 607; active means well fitted activation curve with a large enough effect in the main read-out, with a control signal flat, not every such curve was filed as active; further: % of control where 0% means no effect); settings: HEK293 ACTOne CNG channel cells, membrane potential fluorescence; series mostly up to 22.9 µM
# 3',5'-cyclic-AMP phosphodiesterase 4B (Homo sapiens), sequence (Q07343 whole entry, looked up): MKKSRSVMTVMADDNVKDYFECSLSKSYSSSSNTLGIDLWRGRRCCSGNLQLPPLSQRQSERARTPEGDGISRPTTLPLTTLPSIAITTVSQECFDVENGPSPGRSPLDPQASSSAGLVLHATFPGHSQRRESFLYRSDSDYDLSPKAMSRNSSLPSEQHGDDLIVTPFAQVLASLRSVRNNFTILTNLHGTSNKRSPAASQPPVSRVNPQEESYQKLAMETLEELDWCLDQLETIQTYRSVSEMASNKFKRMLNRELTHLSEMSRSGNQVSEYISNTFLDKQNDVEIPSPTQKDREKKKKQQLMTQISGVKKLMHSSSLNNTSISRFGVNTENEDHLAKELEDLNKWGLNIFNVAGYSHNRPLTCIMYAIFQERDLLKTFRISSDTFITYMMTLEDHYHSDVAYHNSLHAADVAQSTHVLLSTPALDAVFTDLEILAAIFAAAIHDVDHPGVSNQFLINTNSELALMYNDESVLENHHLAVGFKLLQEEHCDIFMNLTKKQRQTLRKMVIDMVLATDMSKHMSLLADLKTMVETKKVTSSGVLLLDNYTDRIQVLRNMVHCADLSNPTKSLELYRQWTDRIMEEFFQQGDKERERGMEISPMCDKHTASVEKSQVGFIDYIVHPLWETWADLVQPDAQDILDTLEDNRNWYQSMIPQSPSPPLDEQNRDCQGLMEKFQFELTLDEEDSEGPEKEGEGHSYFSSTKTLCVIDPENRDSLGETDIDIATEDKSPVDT
# Method in brief: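 The readout is membrane depolarisation from a cAMP-sensing CNG channel, detected with a potential dye at ex 535/em 590. Cells were HEK293-derived (endogenous PDE-IV) at 1000 cells/well, titrated up to 22.9 uM final.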
Structure (SMILES),Potency [1],"activity change, negative = inhibition [2]",Potency [3],"activity change, negative = inhibition [4]","activity, negative = inhibition [5]",Potency [6],Potency [7],Potency [8],Potency [9],"activity change, negative = inhibition [3]"
C[C@H](CN(C)C)C(=O)c1ccccc1C(=O)O,> 11.4 µM,-1.25%,inactive,-1.83%,14.8%,> 46 µM,> 9.22 µM,inactive,inactive,–
c1ccc(CCCNc2nnnc3ccccc23)cc1,> 11.4 µM,-4.34%,3.98 µM (active),-23%,-4.36%,> 46 µM,> 9.22 µM,inactive,inactive,–
Cn1ncc2c(Cl)ncnc21,> 11.4 µM,2.44%,inactive,17.9%,13.8%,> 46 µM,> 9.22 µM,inactive,inactive,–
NS(=O)(=O)c1ccc(N=Nc2ccc[nH]c2=O)cc1,3.95 µM (active),-1.61%,0.501 µM (active),-25.2%,-6.14%,> 46 µM,> 9.22 µM,inactive,inactive,–
C[C@H]1O[C@@H](CC(=O)O)Cc2c1c(O)c1c(O)cc(-c3cc(=O)c4c(=O)c5c(c(=O)c=4c3=O)C[C@H](CC(=O)O)O[C@@H]5C)c(O)c1c2O,> 11.4 µM,13%,–,9.83%,-5.2%,> 46 µM,> 9.22 µM,inactive,inactive,-29.1% [at 2.29 µM]
CCOC(=O)c1cnc(N(C)C)nc1SC(=N)N,> 11.4 µM,-8.3%,–,11.3%,-0.214%,> 46 µM,> 9.22 µM,inactive,inactive,-22.6% [at 2.29 µM]
CC(C)(N)C(=O)N[C@@H]1C(=O)N2[C@@H]1SC(C)(C)[C@H]2C(=O)O,> 11.4 µM,-6.43%,–,-0.727%,-0.982%,> 46 µM,> 9.22 µM,inactive,inactive,4.4% [at 2.29 µM]
CN1CCCN(C)C1c1cc([N+](=O)[O-])ccc1O,> 11.4 µM,7.56%,inactive,-23.2%,-0.988%,> 46 µM,> 9.22 µM,inactive,inactive,–
C[C@H]1[C@H](C)OC(=O)C[C@H](O)C[C@H](O)C[C@H](O)CC[C@H](O)[C@H](O)CC(=O)C[C@H](O)[C@H](C(=O)O)[C@H](O)C[C@H](O[C@@H]2O[C@@H](C)[C@H](O)[C@@H](N)[C@@H]2O)C=CC=CC=CC=CCCC=CC=C[C@@](C)(O)[C@H]1O,> 11.4 µM,4.16%,inactive,2.48%,-6.26%,> 46 µM,> 9.22 µM,inactive,inactive,–
Nc1ncnc2c1ncn2C[C@@H](O)C(=O)O,> 11.4 µM,8.44%,inactive,2.36%,-0.0646%,> 46 µM,> 9.22 µM,inactive,inactive,–
NC(N)=NC[C@@H]1CCCCCCN1,> 11.4 µM,2%,inactive,4.87%,-5.43%,> 46 µM,> 9.22 µM,inactive,inactive,–
C[N+](C)(C)CCCSc1nc2ccccc2[nH]1,> 11.4 µM,-2.62%,inactive,-15.2%,-0.948%,> 46 µM,> 9.22 µM,inactive,inactive,–
COc1nc(N)nc2c1ncn2[C@@H]1C[C@H](O)[C@@H](CO)O1,> 11.4 µM,5.07%,inactive,4.99%,11.5%,> 46 µM,> 9.22 µM,inactive,inactive,–
COC(=O)CCCC(=O)O,> 11.4 µM,1.55%,–,-3.39%,-4.13%,> 46 µM,> 9.22 µM,inactive,inactive,-7.3% [at 2.29 µM]
NCCCc1ccc2oc3ccccc3c2c1,> 11.4 µM,19.9%,0.0316 µM (active),14.4%,0.365%,> 46 µM,> 9.22 µM,inactive,inactive,–
O=C(O)COc1c(Cl)cc(Cl)c2cccnc12,> 11.4 µM,6.1%,–,1.63%,-0.716%,> 46 µM,> 9.22 µM,inactive,inactive,-1.3% [at 2.29 µM]
Clc1ccc2c(NCCNc3ccnc4cc(Cl)ccc34)ccnc2c1,> 11.4 µM,-4.82%,5.01 µM (active),4.01%,9.24%,> 46 µM,> 9.22 µM,inactive,inactive,–
Cc1noc(NC(=O)Nc2ccccc2F)c1C#N,> 11.4 µM,-0.973%,0.794 µM (active),11.4%,-14.1%,> 46 µM,> 9.22 µM,inactive,inactive,–
CC1CCC(O)([C@](C)(C(=O)O)c2ccccc2)CC1 (stereo partly specified),> 11.4 µM,-5.12%,inactive,-26.7%,-1.34%,> 46 µM,> 9.22 µM,inactive,inactive,–
CN(C)Cc1cc(Cl)c(O)c(CN(C)C)c1,> 11.4 µM,0.0803%,inactive,15.1%,-1.91%,> 46 µM,> 9.22 µM,inactive,inactive,–
Nc1nc(N)nc(CCCc2nc(N)nc(N)n2)n1,> 11.4 µM,-5.42%,inactive,6.45%,1.14%,> 46 µM,> 9.22 µM,inactive,inactive,–
O=C(O)C12CC3(C(=O)O)CC(C(=O)O)(CC(C(=O)O)(C1)C3=O)C2=O,> 11.4 µM,-2.38%,–,6.84%,4.13%,> 46 µM,> 9.22 µM,inactive,inactive,-4.3% [at 2.29 µM]
Nc1nccc(Nc2ccc(S(N)(=O)=O)cc2)n1,> 11.4 µM,2.96%,inactive,-13.6%,-5%,> 46 µM,> 9.22 µM,inactive,inactive,–
NCc1nnn(Cc2ccccc2)c1N,> 11.4 µM,2.56%,inactive,19.4%,-5.08%,> 46 µM,> 9.22 µM,inactive,inactive,–
N[C@@](CC(=O)O)(Cc1ccccc1)C(=O)O,> 11.4 µM,-6.1%,–,0.819%,6.06%,> 46 µM,> 9.22 µM,inactive,inactive,-13.4% [at 2.29 µM]
O=C(O)CNCCc1ccccc1,> 11.4 µM,7.75%,inactive,-3.02%,4.05%,> 46 µM,> 9.22 µM,inactive,inactive,–
N#CC1(Nc2ccc(-c3ccc(NC4(C#N)CCCC4)cc3)cc2)CCCC1,> 11.4 µM,-7.74%,3.16 µM (active),14.8%,19%,> 46 µM,> 9.22 µM,inactive,inactive,–
CC[C@H](CN(C)C)C(=O)c1ccco1,> 11.4 µM,3.81%,inactive,-14.2%,-1.8%,> 46 µM,> 9.22 µM,inactive,inactive,–
C[C@@H](CS(=O)(=O)Cc1ccccc1)C(N)=O,> 11.4 µM,8.67%,inactive,5.68%,3.43%,> 46 µM,> 9.22 µM,inactive,inactive,–
